Shown is part of a subset that was picked to be rich in hits.
RE007 growth inh: less growth of the S. pombe RE007 Vpr strain; S. pombe RE007 Vpr strain, BacTiter-Glo ATP luminescence, 24 h; Potency, µM (highest dose often 92.2 µM), without a hit: at the top dose activity change, negative = less growth, most hits filed as inhibitors; 360,000 compounds, 0.21% hits; active = well fitted falling curve with a large enough effect; note: potency is the fitted concentration of half-maximal effect; % is set by controls: 0 for no effect and ±100 for the full control effect; nearly all actives have a fitted effect of over 50% in size
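Fission yeast strain RE007, carrying one chromosomally integrated HIV-1 vpr copy, was seeded at OD 0.01 in PMG+AL medium with 23 nL pinned compound. After 24 h at 30 °C and 99% humidity, viability was read by BacTiter-Glo luminescence.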
Shiga inhibitor: Shiga toxin inhibition; Vero cells, Shiga toxin protein synthesis inhibition reporter; 290,000 compounds, 9.2% hits; AID 2315; inhibition, % at 38.7 µM; in the data active = inhibition mostly above about 28%, no sharp cut-off; inactive = mostly below about 43%; note: 0% is about no effect
Tb PYK inh: inhibitors of Trypanosoma brucei pyruvate kinase. AID 624173. 410,000 compounds, 0.12% hits. TbPYK enzyme, Kinase-Glo Plus ATP luminescence, 45 min. Potency, µM (highest dose often 76.8 µM), for inactives: at the highest dose activity, negative = inhibition, usual class: inhibitors. Q57TT1; note: potency is the fitted concentration of half-maximal effect; % is set by controls: 0 for no effect and ±100 for the full control effect; nearly all actives have a fitted effect of over 50% in size
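Quantitative HTS: titrated library compounds versus trypanosomal pyruvate kinase in TEA buffer (pH 7.2) containing KCl, MgCl2, BSA and Tween-20. Reactions were initiated with ADP, 130 uM final. Kinase-Glo Plus luminescence was read after 45 min at RT.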
LmPK inhibitor: blocks Leishmania mexicana pyruvate kinase activity; purified LmPK, Kinase-Glo ATP luminescence, 1 h; Potency, µM (top dose mostly 57.5 µM), without a hit: top-dose activity change, negative = inhibition, most hits filed as inhibitors; 290,000 compounds, 0.37% hits; AID 1721; note: potency is the fitted concentration of half-maximal effect; % is set by controls: 0 for no effect and ±100 for the full control effect
Target sequence (Q27686 whole entry, looked up): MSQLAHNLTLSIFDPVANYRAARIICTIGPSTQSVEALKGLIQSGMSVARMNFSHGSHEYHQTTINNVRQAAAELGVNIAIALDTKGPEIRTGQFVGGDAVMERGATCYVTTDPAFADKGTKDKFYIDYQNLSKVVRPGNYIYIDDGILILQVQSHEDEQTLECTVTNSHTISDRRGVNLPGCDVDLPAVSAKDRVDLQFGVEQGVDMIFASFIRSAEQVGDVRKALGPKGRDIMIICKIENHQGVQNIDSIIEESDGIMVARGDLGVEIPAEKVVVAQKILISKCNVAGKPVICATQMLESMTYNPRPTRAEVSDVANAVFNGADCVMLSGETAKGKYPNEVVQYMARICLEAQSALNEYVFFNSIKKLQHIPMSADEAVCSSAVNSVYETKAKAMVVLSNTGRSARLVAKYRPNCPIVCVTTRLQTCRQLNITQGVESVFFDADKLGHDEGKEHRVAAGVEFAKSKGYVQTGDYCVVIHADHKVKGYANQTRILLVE
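qHTS format; LmPK 0.1 nM; substrates PEP 0.5 mM and ADP 0.1 mM. One-hour room-temperature incubation, then coupled luciferase luminescence; 0.5 nM enzyme wells mark activation.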
FBPA Giardia inh: Giardia lamblia aldolase inhibition | 290,000 compounds, 0.71% hits | Potency, µM (series often up to 59.6 µM), inactives show at the highest dose activity, negative = inhibition, most hits filed as inhibitors | A8B2U2 | purified Giardia FBPA; note: potency is the fitted concentration of half-maximal effect; % is set by controls: 0 for no effect and ±100 for the full control effect; nearly all actives have a fitted effect of over 55% in size
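Giardia FBPA (40 nM reagent) was preincubated 10 min at RT with compound (up to 57.5 uM final), then substrate plus GAPDH/TPI/NAD/arsenate coupling system with diaphorase/resazurin was added; resorufin fluorescence (525/598 nm) was read after 20 min.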
CHX counter: affects cycloheximide protein synthesis inhibition readout, counter-screen. cell reporter, cycloheximide protein synthesis inhibition counterscreen. max response, %. 300,000 compounds, 12% hits. AID 2314; in the data active = max response mostly above about 13%, no sharp cut-off; inactive = mostly below about 14%; note: read at 38.3 µM for the half of the compounds with a filed dose; 0% is about no effect
An asterisk follows results filed as active; [ ] = dose if it differs, or a comment. Unless noted, calls come from the whole dose curve; as a rule, active = well fitted curve in the direction sought with a large enough effect; inconclusive = small, poorly fitted or top-dose-only effect, or another doubt; inactive = no such curve, though single readings can be large; an effect the other way counts as inactive or inconclusive.

For CC1CCCCN1C(=O)/C=C/c1ccccc1[N+](=O)[O-] (centres undefined) the results were RE007 growth inh -5%, Shiga inhibitor 29, Tb PYK inh 11%, LmPK inhibitor 5%, FBPA Giardia inh -16% and CHX counter 20*.
For N#Cc1cc2c(nc1SCC1COc3ccccc3O1)CCC2 (centres undefined) the results were RE007 growth inh 3%, Shiga inhibitor 58*, Tb PYK inh -6%, LmPK inhibitor 5%, FBPA Giardia inh -1% and CHX counter 35*.
`CCCCCC(=O)c1c(O)cc(OC)c(Cl)c1O` gave Shiga inhibitor 93*, FBPA Giardia inh -4% and CHX counter 26*.
O=C(CN1C(=O)c2cccnc2Oc2ccc(Cl)cc21)Nc1cccc(C(F)(F)F)c1 was read as Tb PYK inh -1%[15.4 µM].
For Cc1cc(Br)ccc1NC(=O)CN(C)Cc1cccs1 the results were RE007 growth inh -19%, Shiga inhibitor 48*, Tb PYK inh -4%, LmPK inhibitor -2%, FBPA Giardia inh 7% and CHX counter 28.
`CCCCn1cnc2c(oc3nc4c(cc32)CCCC4)c1=O` gave RE007 growth inh -20%, Shiga inhibitor 46, Tb PYK inh -2%, LmPK inhibitor -10%, FBPA Giardia inh -1% and CHX counter 26*.
COc1cc(/C=C2\C(=N)N3N=CSC3=NC2=O)ccc1OS(=O)(=O)c1ccccc1[N+](=O)[O-] was read as RE007 growth inh -5%, Shiga inhibitor 43, Tb PYK inh 3%, LmPK inhibitor -7%, FBPA Giardia inh 14% and CHX counter 8.
For COc1ccc(C(=O)NC(=S)NCCO)cc1Br the results were RE007 growth inh 2%, Shiga inhibitor 23, Tb PYK inh -1%, LmPK inhibitor 1%, FBPA Giardia inh 1% and CHX counter 16*.
`O=C1CC(c2ccc(O[C@@H]3OC(CO)[C@@H](O)C(O)C3O)cc2)Oc2cc(O)ccc21` (some centres undefined) gave FBPA Giardia inh 2%.
For COc1ccc(-c2c(-c3ccsc3)oc3c2C(O)CCC3)cn1 (centres undefined) the results were RE007 growth inh -6% and Tb PYK inh 4%.
Screening COCCNc1c(-c2ccc(OC)c(OC)c2)nc2ccc(Cl)cn12 returned RE007 growth inh -18%, Shiga inhibitor -11, Tb PYK inh -9%, LmPK inhibitor 1%, FBPA Giardia inh 10% and CHX counter -5.
For Cc1ccc(-n2c(C)cc(C(=O)CSc3nncs3)c2C)cc1 the results were RE007 growth inh -22%, Shiga inhibitor 105*, Tb PYK inh -16%, LmPK inhibitor -8%, FBPA Giardia inh -4% and CHX counter 45*.
COc1ccc(N2Cc3ccccc3C2=NC(=O)c2ccc(C)cc2)cc1OC was read as RE007 growth inh -8%, Shiga inhibitor 10, Tb PYK inh -11%, LmPK inhibitor 3%, FBPA Giardia inh inconclusive and CHX counter 15.
Screening O=C(O)c1cc(=O)[nH]c2ccccc12 returned RE007 growth inh 0% and Tb PYK inh -13%.
`CCOc1ccc(NC(=O)CCC(=O)NNC(=O)c2ccco2)cc1` gave RE007 growth inh 6%, Shiga inhibitor 2, Tb PYK inh -4%, LmPK inhibitor -2%, FBPA Giardia inh 6% and CHX counter -1.
Screening COc1ccc(/C=C2\CC/C(=C\c3ccc(OC)cc3OC)C2=O)c(OC)c1 returned RE007 growth inh 1%, Shiga inhibitor 60*, Tb PYK inh -7%, LmPK inhibitor 1%, FBPA Giardia inh -13% and CHX counter 26*.
Screening O=C(Nc1ccc(N2CCOCC2)c(Cl)c1)c1ccc(Br)o1 returned RE007 growth inh -5%, Shiga inhibitor 110*, Tb PYK inh -6%, LmPK inhibitor -8%, FBPA Giardia inh inconclusive and CHX counter 79*.
C/C(=N/NC(=O)c1cccnc1)C1=C(O)CC(C)(C)CC1=O was read as RE007 growth inh 18%, Shiga inhibitor -16, Tb PYK inh -4%, LmPK inhibitor -6%, FBPA Giardia inh 2% and CHX counter -6.
For COc1ccccc1CCNC(=O)C(=O)c1cn(CC(=O)N2CCCC2)c2ccccc12 the results were RE007 growth inh 20%, Shiga inhibitor 64*, Tb PYK inh 0%, LmPK inhibitor -12%, FBPA Giardia inh 19% and CHX counter 33*.
COc1ccc(C(=O)c2c(C)oc3ccc(O)c(CN4CCOCC4)c23)cc1 was read as RE007 growth inh -18%, Shiga inhibitor 5, Tb PYK inh 0%, LmPK inhibitor 5%, FBPA Giardia inh -20% and CHX counter 6.
Cc1cccc(N(O)C(=O)Nc2cccc(Cl)c2)c1 was read as RE007 growth inh -14%, Shiga inhibitor 56*, Tb PYK inh -2%, LmPK inhibitor 1%, FBPA Giardia inh 0% and CHX counter 37*.
`Cc1ccc(NS(=O)(=O)c2cccs2)nc1` gave RE007 growth inh -3%, Shiga inhibitor -5, Tb PYK inh 1%, LmPK inhibitor -5%, FBPA Giardia inh -18% and CHX counter 1.
`CCC(=O)Nc1ccc(/C(C)=N/NC(=O)c2c(Br)c(C)nn2C)cc1` gave RE007 growth inh -3%, Shiga inhibitor 15, Tb PYK inh 2%, LmPK inhibitor -9%, FBPA Giardia inh 4% and CHX counter -2.
CC#CCN1c2ccccc2[C@]23C[C@@H](C(=O)OC)N(C(=O)COCc4ccccc4)C2=NC(C(=O)OC)=C(C(=O)OC)[C@H]13 was read as LmPK inhibitor -1%[11.5 µM] and FBPA Giardia inh 0%[12.9 µM].
`N/C(Cc1ccc(Cl)cc1Cl)=N\OC(=O)Cc1ccccc1` gave Shiga inhibitor 22, Tb PYK inh -13%, LmPK inhibitor 1%, FBPA Giardia inh 5% and CHX counter 20*.
For Brc1ccc(-c2noc(CCc3ccccc3)n2)o1 the results were RE007 growth inh 12%, Shiga inhibitor 84*, Tb PYK inh -3%, LmPK inhibitor -2%, FBPA Giardia inh -2% and CHX counter 17*.
Screening COc1ccc2c(C)c(Cl)c(=O)oc2c1 returned RE007 growth inh -22%, Shiga inhibitor 2, Tb PYK inh 3%, LmPK inhibitor 4%, FBPA Giardia inh -5% and CHX counter -2.
Screening Cc1cccc(CNC(=O)CCCN2C(=O)c3cccnc3Oc3ccccc32)c1 returned Tb PYK inh 0%[15.4 µM].
Screening CCCC(=O)N1CCCC(c2nc(-c3cccs3)no2)C1 (centres undefined) returned RE007 growth inh 1%, Shiga inhibitor 86*, Tb PYK inh -19%, LmPK inhibitor 1%, FBPA Giardia inh -1% and CHX counter 21*.
COc1ccc(Nc2c3ccccc3nc3ccccc23)cc1 was read as RE007 growth inh 9%, Shiga inhibitor 44*, Tb PYK inh -4%, LmPK inhibitor 7%, FBPA Giardia inh -19% and CHX counter 22*.
Screening COc1cc(NC(=O)CN(C)S(=O)(=O)c2cccs2)cc(OC)c1 returned RE007 growth inh -8%, Shiga inhibitor -8, Tb PYK inh 4%, LmPK inhibitor 2%, FBPA Giardia inh -4% and CHX counter 8.
Cc1ccc(Cn2c(C3CCCN3c3nc(-c4cc(Cl)c(N)c(Cl)c4)cs3)nc3cc(C(=O)NCCCO)ccc32)cc1 (centres undefined) was read as RE007 growth inh -1% and Tb PYK inh -13%.

High-throughput results as filed in PubChem BioAssay.
